S2 tox: reduces viability in counter-screen for ATXN expression inhibitors. S2 cells (HEK-293 line with an ATXN2-luciferase reporter) viability, CellTiter-Fluor protease fluorescence, 24 h. Potency, µM (highest dose often 56.7 µM), most hits filed as cytotoxic. 0.49% of 400,000 active; note: nearly all actives have a fitted effect of over 40% in size
LDHA inh: blocks human lactate dehydrogenase A | P00338 | purified LDHA, NADH/diaphorase-resazurin fluorescence; active compounds read low | activity change, % (values are at about 110 or 230 µM) | 0.15% of 480,000 active | AID 1347041; in the data active = activity change below about -30%; inconclusive = mostly about -25% to -30%
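Enzyme activity of human lactate dehydrogenase 5 (2 nM; 0.06 mM NADH, 0.2 mM pyruvate, 5 min, RT) is measured via a resazurin/diaphorase fluorescence readout of residual NADH.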
TGFb inhibitor: inhibitors of TGF-b signaling; HepG2 CAGA-GFP TGF-b/SMAD3 reporter, GFP fluorescence, 18 h; TGF-beta stimulated, 500 pg/mL final; Potency, µM (titrated, usually from 46.1 µM), usual class: inhibitors; 1.2% of 410,000 active; AID 588855; note: nearly all actives have a fitted effect of over 65% in size
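Read-out: total well GFP (ex488/em500-530) summed from mean per-cell fluorescence. Cells: HEPG2 CAGA-GFP, 1% FBS DMEM, 18 h at 37 degrees C with 500 pg/mL final TGF-beta. Unstimulated wells served as the full-inhibition control; stimulated DMSO wells = 0%.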
mIDH1 inhibitor: blocks human mutant IDH1 R132H enzyme | 0.093% of 390,000 active | IDH1-R132H enzyme, NADPH consumption, diaphorase/resazurin fluorescence | Potency, µM (series often up to 76.6 µM), actives largely listed as inhibitors; note: nearly all actives have a fitted effect of over 65% in size
Target sequence (O75874 whole entry R132H, stated change not applied): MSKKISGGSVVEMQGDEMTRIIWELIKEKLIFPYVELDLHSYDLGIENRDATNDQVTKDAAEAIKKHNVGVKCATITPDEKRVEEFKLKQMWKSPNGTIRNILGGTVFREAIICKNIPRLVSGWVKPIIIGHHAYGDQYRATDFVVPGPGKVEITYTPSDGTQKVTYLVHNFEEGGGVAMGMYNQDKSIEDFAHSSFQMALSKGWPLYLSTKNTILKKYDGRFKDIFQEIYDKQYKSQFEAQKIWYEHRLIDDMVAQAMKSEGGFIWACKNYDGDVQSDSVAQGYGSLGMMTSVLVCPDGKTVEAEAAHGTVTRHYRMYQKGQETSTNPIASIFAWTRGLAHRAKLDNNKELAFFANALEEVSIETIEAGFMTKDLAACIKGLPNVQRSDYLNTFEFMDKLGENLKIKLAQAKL
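IDH1-R132H (0.5 ug/mL dispensed) in pH 7.5 Tris buffer was preincubated 30 min with compound, then given a substrate mix of 0.016 mM NADPH and 2 mM alpha-KG for 80 min at room temperature; remaining NADPH was read by diaphorase/resazurin fluorescence.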
HepG2 tox: HepG2 cytotoxicity, counter-screen for TGF-b inhibitors; HepG2 CAGA-GFP viability, ATP luminescence, 18 h; Potency, µM (top dose mostly 46.1 µM), most hits filed as cytotoxic; 0.76% of 410,000 active; AID 588856
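CellTiter-Glo luminescence gave cytotoxicity after 18 hours at 37 degrees C. The cells were HepG2 CAGA-GFP in 1% FBS DMEM, stimulated with 500 pg/mL TGF-beta after compound addition. %Activity was normalised to no-cell wells (complete cell-killing) and DMSO (no toxicity), and curves were fitted and classified.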
ATXN2 expr inh: inhibitors of ATXN2 expression | Potency, µM (series often up to 57 µM), most hits filed as inhibitors | HEK-293 ATXN2-luciferase reporter, luminescence, 24 h | 0.72% of 360,000 active; note: nearly all actives have a fitted effect of over 55% in size
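ATXN2-luciferase reporter cells (luciferase flanked by upstream and downstream ATXN2 gene portions) were treated 24 h at 37 °C with compounds at up to 57 uM. SteadyGlo luminescence gave expression; GF-AFC fluorescence gave viability.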
Hits are given with their value; n = inactive; u = inconclusive; x = not tested or not shown; ! = a repeat was not active. Hits are enriched below; roughly 2.2% of the tested compounds scored in any of these assays. Unless noted, calls come from the whole dose curve; as a rule, active = well fitted curve in the direction sought with a large enough effect; inconclusive = small, poorly fitted or top-dose-only effect, or another doubt; inactive = no such curve, though single readings can be large; an effect the other way counts as inactive or inconclusive.

SMILES	S2 tox	LDHA inh	TGFb inhibitor	mIDH1 inhibitor	HepG2 tox	ATXN2 expr inh
COc1ccc2c(c1)c(C(C)=O)c(C)n2Cc1ccccc1	x	n	x	x	x	x
COC1C(C)OC(OC2CC(C)(O)Cc3cc4c(c(O)c32)C(=O)c2c(O)cc3c(c2C4=O)OC2OC3(C)C(O)C(N(C)C)C2O)C(OC)C1(C)OC (stereo not drawn)	u	n	2µM	n	n	u
Nc1c(Br)cc2c3c(cccc13)-c1ccccc1-2	n	n	n	n	16µM	n
O=C1NCN(c2ccccc2)C12CCN(C(c1ccccc1OC(F)(F)F)c1nnnn1C1CCCC1)CC2 (stereo not drawn)	u	n	n	x	n	n
N#CC(C#N)=NNc1ccc([N+](=O)[O-])cc1	14µM	n	u	n	n	n
C[C@]12CCC3C(CC[C@H]4C[C@H](O)[C@H](O)C[C@]34C)C1CC[C@@H]2O (stereo partly drawn)	n	n	n	n	n	n
CCCCCc1cc(O)c2c3c(c(=O)oc2c1)CN(C)CC3	n	n	u	n	10µM	n
CCCN(CCC)CCc1c[nH]c2ccccc12	u	x	x	x	x	n
COc1ccc2c(c1)c(C(=O)CN1CCN(C)CC1)c(C)n2Cc1ccccc1	n	n	n	n	n	n
Cc1cccc(CN2CCN(Cc3ccccc3F)CC2)c1	x	n	x	x	x	x
Cc1ccc(S(=O)(=O)N2CN3CCN(C3)C2)cc1	n	n	n	n	n	n
Oc1ccc(Cl)cc1Cc1cc(Cl)ccc1O	u	n	u	n	n	28µM!
O=Cc1cn(Cc2c(F)cccc2Cl)c2ccccc12	u	n	3.5µM	n	n	x
CC(C)CCOC(=O)c1c(N)n(CC2CCCO2)c2nc3ccccc3nc12 (stereo not drawn)	n	n	11µM	n	n	n
O=C1NCN(c2ccccc2)C12CCN(C(c1cccs1)c1nnnn1C1CCCC1)CC2 (stereo not drawn)	u	n	u	x	n	u
C/C=C1\NC(=O)[C@H](C)NC(=O)[C@@H](NC(=O)[C@H](Cc2ccc(O)cc2)NC(=O)[C@@H](NC(=O)/C(C)=C/C)C(C)C)[C@@H](C)OC(=O)[C@H](CCCc2ccc(O)cc2)NC(=O)[C@@H](CCC(=O)O)NC1=O	n	n	n	x	n	n
CCCCC[C@@H]1CCCCC[C@@H](O)C[C@@H](O)[C@@H](O)/C=C/C(=O)O1	n	n	x	x	x	n
COC(=O)[C@@]1(C#N)[C@@H]2C=CC(C(C)=O)=CN2[C@@H](C(N)=O)[C@@H]1c1ccc(F)cc1	n	n	n	n	n	n
COc1ccc(C(c2nnnn2Cc2ccccc2)N2CCC3(CC2)C(=O)NCN3c2ccccc2)cc1 (stereo not drawn)	u	n	11µM	x	n	n
Cc1ccc(-n2c(O)c(C=NCCC3=CCCCC3)c(=O)[nH]c2=O)cc1	u	n	n	n	n	u
CC(C)OC(=O)c1c(N)n(CC2CCCO2)c2nc3ccccc3nc12 (stereo not drawn)	x	n	n	n	n	n
CN1CCC2(CC1)C(C#N)=C(N)NC(S)=C2C#N	n	n	n	n	n	n
CN(C)CCc1ccc(O)cc1	n	x	x	x	x	n
COc1cc(/C=N/Nc2ccc(S(N)(=O)=O)cc2)cc(OC)c1OC	n	n	n	n	n	n
CC1=CC2/C=C(\C)CCC(O)C(O)/C=C/C(=O)C23C(=O)NC(CC(C)C)C3C1C (stereo not drawn)	x	n	3.2µM	n	n	u
SMILES	S2 tox	LDHA inh	TGFb inhibitor	mIDH1 inhibitor	HepG2 tox	ATXN2 expr inh
Cc1cc(OC(C)C(=O)N[C@H](C(=O)O)c2ccccc2)c2c3c(c(=O)oc2c1)CCC3 (stereo partly drawn)	n	n	n	n	n	n
COc1ccc(/C=C2/C(=O)NC(=O)N(c3ccccc3)C2=O)cc1CN1C(=O)c2ccccc2C1=O	n	n	n	n	n	n
CCCCOP(=O)(c1ccc(N(C)C)cc1)C(Nc1ccccc1)c1ccccc1 (stereo not drawn)	u	n	16µM	n	n	u
CN1CCC(OC(=O)c2ccccc2)CC1	u	n	n	n	n	x
CCCCCCC(=O)N/N=C/c1c(O)n(CCc2ccccc2)c(=O)[nH]c1=O	u	n	n	n	n	18µM
O=C1c2ccccc2-n2nnc(-c3ccccc3)c2C2c3cc(Br)ccc3CCN12 (stereo not drawn)	n	n	n	x	n	n
CCOc1ccccc1N1C(=O)CC(=O)NC1=O	n	-30	n	n	n	x
CC(=O)C1C(N2CC2)CC2C3CC=C4CC(O)CCC4(C)C3CCC21C (stereo not drawn)	14µM	n	n	n	n	n
COc1cccc(C2CCN(C)C2)c1 (stereo not drawn)	n	n	n	n	n	x
COC(=O)C(Cc1ccc(N(CCCl)CCCl)cc1)N=Cc1ccccc1O (stereo not drawn)	11µM	n	u	n	n	3.2µM
COc1ccc(/C=C2/C(=O)NC(=S)N(C3CC3)C2=O)cc1CN1C(=O)c2ccccc2C1=O	n	-36	n	n	n	n
COC(=O)C1=C(c2ccc(OC(F)(F)F)cc2)C[C@@H]2CC[C@H]1N2C(=O)NCc1cccc2ccccc12	u	n	u	n	n	u
CN1C(=O)C(=Cc2ccccc2OCCOc2ccc([N+](=O)[O-])cc2)C(=O)N(C)C1=O	u	n	n	n	n	n
COc1ccc(-c2coc3c(C(=O)Nc4cc(OC)c(OC)c(OC)c4)cccc23)c(C)c1	u	n	n	x	n	u
CNCCCN1c2ccccc2CCc2ccccc21	u	n	n	n	n	u
CC(C)(C)c1cc(C=C(C#N)C#N)cc(Br)c1O	x	x	x	x	x	27µM
CCOC(=O)c1c(C)n(C2CCCCCC2)c2ccc(O)cc12	x	n	x	x	x	x
CN(C)c1ccc(/C=C/C=C/c2sc3ccccc3[n+]2C)cc1	u	n	8.9µM	n	n	u
C[C@]12C[C@H]3S[C@H]3C[C@@H]1CC[C@@H]1[C@@H]2CC[C@]2(C)[C@@H](O)CC[C@@H]12	n	x	x	x	x	x
CN(C)C1(CNC(=O)Nc2ccc(Cl)c(Cl)c2)CCCCC1	u	n	u	n	16µM	u

Assay outcomes: PubChem BioAssay, National Center for Advancing Translational Sciences (NCATS)
